Laboratory results as given in ChEMBL document CHEMBL1961873, “Compounds: GSK PKIS; Assays: Nanosyn kinase panel” (2012).
“And” between values parts separate entries of the source, which are not always exact repeats. Equal entries are not always repeated.

Assays:
[1] = molecular target: RAC-alpha serine/threonine-protein kinase (Homo sapiens) (UniProt P31749); details: at 0.1 µM
[2] = molecular target: RAC-alpha serine/threonine-protein kinase (Homo sapiens) (UniProt P31749); details: at 1 µM
[3] = molecular target: RAC-beta serine/threonine-protein kinase (Homo sapiens) (UniProt P31751); details: at 0.1 µM
[4] = molecular target: RAC-beta serine/threonine-protein kinase (Homo sapiens) (UniProt P31751); details: at 1 µM
[5] = molecular target: RAC-gamma serine/threonine-protein kinase (Homo sapiens) (UniProt Q9Y243); details: at 0.1 µM
[6] = molecular target: RAC-gamma serine/threonine-protein kinase (Homo sapiens) (UniProt Q9Y243); details: at 1 µM
[7] = molecular target: G protein-coupled receptor kinase 6 (Homo sapiens) (UniProt P43250); details: at 0.1 µM
[8] = molecular target: G protein-coupled receptor kinase 6 (Homo sapiens) (UniProt P43250); details: at 1 µM
[9] = molecular target: T1, Rhodopsin kinase GRK7 (Homo sapiens) (UniProt Q8WTQ7); details: at 0.1 µM
T1 sequence (whole entry): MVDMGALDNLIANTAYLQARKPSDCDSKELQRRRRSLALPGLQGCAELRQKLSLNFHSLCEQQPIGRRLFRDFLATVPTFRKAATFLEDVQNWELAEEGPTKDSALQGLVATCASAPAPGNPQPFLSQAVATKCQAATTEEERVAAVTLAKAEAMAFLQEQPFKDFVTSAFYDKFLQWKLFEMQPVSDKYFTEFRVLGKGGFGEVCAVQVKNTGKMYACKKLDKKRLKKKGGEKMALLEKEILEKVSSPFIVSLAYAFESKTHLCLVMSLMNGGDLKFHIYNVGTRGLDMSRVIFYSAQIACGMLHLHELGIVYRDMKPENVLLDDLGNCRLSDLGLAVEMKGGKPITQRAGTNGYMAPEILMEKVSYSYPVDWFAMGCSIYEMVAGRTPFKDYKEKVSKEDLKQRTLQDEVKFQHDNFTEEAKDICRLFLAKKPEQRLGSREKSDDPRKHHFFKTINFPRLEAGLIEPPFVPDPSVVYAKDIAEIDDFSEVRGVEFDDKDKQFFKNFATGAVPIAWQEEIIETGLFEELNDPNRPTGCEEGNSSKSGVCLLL

[10] = molecular target: T1, Rhodopsin kinase GRK7 (Homo sapiens); details: at 1 µM
[11] = molecular target: Serine/threonine-protein kinase MRCK alpha (Homo sapiens) (UniProt Q5VT25); details: at 0.1 µM
[12] = molecular target: Serine/threonine-protein kinase MRCK alpha (Homo sapiens) (UniProt Q5VT25); details: at 1 µM
[13] = molecular target: Serine/threonine-protein kinase MRCK beta (Homo sapiens) (UniProt Q9Y5S2); details: at 0.1 µM
[14] = molecular target: Serine/threonine-protein kinase MRCK beta (Homo sapiens) (UniProt Q9Y5S2); details: at 1 µM
[15] = molecular target: Ribosomal protein S6 kinase alpha-5 (Homo sapiens) (UniProt O75582); details: at 0.1 µM
[16] = molecular target: Ribosomal protein S6 kinase alpha-5 (Homo sapiens) (UniProt O75582); details: at 1 µM
[17] = molecular target: Ribosomal protein S6 kinase alpha-4 (Homo sapiens) (UniProt O75676); details: at 0.1 µM
[18] = molecular target: Ribosomal protein S6 kinase alpha-4 (Homo sapiens) (UniProt O75676); details: at 1 µM
[19] = molecular target: Ribosomal protein S6 kinase beta-1 (Homo sapiens) (UniProt P23443); details: at 0.1 µM
[20] = molecular target: Ribosomal protein S6 kinase beta-1 (Homo sapiens) (UniProt P23443); details: at 1 µM

Serine/threonine-protein kinase MRCK beta (Homo sapiens), sequence (Q9Y5S2 whole entry): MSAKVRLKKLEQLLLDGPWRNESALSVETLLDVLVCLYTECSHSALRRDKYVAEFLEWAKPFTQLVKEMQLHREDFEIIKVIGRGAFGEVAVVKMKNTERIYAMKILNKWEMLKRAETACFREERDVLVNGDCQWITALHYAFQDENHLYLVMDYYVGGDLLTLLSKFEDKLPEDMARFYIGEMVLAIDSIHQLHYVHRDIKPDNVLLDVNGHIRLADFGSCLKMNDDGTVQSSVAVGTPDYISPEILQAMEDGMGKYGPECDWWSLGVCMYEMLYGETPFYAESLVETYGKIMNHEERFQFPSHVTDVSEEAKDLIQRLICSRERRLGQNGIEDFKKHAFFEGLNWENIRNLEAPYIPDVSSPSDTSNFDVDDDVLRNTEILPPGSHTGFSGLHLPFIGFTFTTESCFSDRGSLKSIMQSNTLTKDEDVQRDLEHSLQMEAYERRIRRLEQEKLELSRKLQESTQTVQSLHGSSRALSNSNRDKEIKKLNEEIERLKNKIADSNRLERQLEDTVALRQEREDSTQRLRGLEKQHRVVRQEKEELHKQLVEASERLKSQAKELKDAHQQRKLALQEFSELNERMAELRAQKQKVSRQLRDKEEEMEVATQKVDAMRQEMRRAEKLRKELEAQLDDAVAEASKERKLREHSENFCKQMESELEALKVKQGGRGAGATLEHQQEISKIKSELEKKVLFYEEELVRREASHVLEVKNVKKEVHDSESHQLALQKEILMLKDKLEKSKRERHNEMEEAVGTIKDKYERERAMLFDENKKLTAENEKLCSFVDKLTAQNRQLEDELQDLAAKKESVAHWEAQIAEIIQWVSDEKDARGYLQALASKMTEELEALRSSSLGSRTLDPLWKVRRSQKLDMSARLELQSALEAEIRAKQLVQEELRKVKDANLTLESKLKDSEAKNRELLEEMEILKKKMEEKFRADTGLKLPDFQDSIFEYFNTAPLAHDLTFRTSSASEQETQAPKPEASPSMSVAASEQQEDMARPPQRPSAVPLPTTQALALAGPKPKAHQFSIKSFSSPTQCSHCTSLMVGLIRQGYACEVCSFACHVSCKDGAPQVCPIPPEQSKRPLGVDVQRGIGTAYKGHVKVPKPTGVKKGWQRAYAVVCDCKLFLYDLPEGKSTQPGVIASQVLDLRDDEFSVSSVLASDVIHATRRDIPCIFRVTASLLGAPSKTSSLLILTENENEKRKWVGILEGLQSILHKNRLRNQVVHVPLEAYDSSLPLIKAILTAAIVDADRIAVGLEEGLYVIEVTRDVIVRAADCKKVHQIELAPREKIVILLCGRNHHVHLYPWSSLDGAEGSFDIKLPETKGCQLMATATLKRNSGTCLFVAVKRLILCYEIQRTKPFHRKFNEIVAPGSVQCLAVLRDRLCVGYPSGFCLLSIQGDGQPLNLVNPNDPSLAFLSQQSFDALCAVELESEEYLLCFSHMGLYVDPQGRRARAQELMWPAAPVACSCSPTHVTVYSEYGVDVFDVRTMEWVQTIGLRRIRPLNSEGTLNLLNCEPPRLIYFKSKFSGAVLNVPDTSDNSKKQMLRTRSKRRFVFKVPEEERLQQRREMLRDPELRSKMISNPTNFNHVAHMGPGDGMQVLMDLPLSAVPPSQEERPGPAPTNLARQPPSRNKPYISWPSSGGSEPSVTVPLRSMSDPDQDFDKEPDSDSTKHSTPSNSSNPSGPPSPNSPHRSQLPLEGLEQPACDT
RAC-beta serine/threonine-protein kinase (Homo sapiens), sequence (P31751 whole entry): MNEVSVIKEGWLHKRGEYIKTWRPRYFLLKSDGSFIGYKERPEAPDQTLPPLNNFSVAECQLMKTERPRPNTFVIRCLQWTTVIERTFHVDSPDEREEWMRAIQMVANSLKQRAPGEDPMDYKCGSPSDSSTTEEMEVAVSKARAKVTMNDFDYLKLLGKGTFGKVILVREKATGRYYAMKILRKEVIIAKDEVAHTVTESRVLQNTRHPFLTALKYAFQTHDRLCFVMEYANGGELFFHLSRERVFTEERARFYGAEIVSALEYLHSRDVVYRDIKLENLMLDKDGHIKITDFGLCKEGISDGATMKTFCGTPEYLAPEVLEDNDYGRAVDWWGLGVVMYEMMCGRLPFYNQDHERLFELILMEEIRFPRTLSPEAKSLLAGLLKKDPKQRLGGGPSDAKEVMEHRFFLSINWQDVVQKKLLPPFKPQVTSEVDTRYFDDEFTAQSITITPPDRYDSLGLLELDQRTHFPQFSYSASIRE
Ribosomal protein S6 kinase alpha-4 (Homo sapiens), sequence (O75676 whole entry, looked up): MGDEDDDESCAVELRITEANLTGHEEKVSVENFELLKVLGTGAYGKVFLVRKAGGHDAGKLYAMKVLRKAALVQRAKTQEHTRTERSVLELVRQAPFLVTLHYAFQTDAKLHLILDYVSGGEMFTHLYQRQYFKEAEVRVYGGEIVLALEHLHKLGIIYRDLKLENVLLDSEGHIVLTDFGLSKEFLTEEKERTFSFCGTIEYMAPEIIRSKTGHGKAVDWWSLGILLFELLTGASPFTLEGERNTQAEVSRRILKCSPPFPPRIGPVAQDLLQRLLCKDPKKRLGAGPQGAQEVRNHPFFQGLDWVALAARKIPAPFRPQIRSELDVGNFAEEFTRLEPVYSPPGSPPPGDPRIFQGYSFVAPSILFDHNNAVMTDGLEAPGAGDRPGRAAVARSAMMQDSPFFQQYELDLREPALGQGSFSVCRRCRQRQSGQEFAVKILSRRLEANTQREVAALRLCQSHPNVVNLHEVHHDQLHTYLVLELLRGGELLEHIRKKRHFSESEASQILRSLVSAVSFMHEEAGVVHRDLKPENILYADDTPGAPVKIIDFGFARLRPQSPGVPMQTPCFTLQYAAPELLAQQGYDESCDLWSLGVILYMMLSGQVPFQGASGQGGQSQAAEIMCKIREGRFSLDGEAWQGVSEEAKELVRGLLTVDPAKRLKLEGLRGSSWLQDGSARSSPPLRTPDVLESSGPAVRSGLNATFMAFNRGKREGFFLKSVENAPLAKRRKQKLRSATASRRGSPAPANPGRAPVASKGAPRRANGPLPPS
Serine/threonine-protein kinase MRCK alpha (Homo sapiens), sequence (Q5VT25 whole entry): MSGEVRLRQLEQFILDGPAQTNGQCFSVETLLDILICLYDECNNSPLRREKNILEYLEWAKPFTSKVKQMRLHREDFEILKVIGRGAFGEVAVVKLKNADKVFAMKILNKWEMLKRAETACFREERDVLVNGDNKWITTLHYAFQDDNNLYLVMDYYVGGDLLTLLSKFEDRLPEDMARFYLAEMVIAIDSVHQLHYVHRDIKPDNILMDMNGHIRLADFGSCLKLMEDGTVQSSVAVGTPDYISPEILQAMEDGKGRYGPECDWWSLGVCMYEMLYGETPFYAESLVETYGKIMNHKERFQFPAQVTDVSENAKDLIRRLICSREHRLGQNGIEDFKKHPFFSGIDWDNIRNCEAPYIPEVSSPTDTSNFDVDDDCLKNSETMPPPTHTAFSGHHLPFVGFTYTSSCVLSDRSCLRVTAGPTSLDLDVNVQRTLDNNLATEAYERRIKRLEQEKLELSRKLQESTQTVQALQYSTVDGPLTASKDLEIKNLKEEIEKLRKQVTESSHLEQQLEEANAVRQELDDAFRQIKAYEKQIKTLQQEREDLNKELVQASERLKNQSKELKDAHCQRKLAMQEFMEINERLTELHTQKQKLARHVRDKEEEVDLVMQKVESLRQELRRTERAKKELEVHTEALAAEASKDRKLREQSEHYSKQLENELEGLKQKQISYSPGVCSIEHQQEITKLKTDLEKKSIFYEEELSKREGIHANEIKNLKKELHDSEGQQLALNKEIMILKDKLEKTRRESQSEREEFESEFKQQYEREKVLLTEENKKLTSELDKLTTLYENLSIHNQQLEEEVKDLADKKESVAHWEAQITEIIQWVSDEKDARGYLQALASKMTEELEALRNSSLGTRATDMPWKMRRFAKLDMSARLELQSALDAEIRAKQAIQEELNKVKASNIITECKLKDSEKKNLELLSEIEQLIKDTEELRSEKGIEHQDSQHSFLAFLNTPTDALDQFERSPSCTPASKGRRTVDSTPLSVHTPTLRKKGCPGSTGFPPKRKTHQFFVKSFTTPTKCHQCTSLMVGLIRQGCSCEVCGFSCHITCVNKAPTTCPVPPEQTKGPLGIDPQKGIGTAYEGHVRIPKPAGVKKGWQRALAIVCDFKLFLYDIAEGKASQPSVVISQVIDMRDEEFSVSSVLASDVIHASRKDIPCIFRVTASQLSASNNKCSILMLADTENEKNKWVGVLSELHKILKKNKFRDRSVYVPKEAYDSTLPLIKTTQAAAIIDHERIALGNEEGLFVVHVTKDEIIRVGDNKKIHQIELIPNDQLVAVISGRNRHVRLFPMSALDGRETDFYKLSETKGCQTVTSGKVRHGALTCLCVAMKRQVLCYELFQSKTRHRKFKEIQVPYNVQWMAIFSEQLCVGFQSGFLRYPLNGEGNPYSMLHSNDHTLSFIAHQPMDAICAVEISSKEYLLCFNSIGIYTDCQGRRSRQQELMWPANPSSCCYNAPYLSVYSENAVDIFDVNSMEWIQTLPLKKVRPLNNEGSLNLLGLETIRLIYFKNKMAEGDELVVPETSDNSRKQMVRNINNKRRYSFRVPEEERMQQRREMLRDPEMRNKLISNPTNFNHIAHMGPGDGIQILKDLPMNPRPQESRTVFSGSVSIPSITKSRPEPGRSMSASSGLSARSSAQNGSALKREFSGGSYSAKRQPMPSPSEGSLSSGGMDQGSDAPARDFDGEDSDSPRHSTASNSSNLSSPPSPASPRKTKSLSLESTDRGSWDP

| SMILES | inhibition [1] | inhibition [2] | inhibition [3] | inhibition [4] | inhibition [5] | inhibition [6] | inhibition [7] | inhibition [8] | inhibition [9] | inhibition [10] | inhibition [11] | inhibition [12] | inhibition [13] | inhibition [14] | inhibition [15] | inhibition [16] | inhibition [17] | inhibition [18] | inhibition [19] | inhibition [20] |
| --- | --- | --- | --- | --- | --- | --- | --- | --- | --- | --- | --- | --- | --- | --- | --- | --- | --- | --- | --- | --- |
| FC(F)(F)CNc1nccc(-c2cnn3ncccc23)n1 | 0.05% | 0.65% | 1.43% | 0.42% | 0.5% | 1.33% | -2.66% | -0.41% | 3.21% | 0.87% | -2.84% | -3.89% | -0.09% | -0.68% | 1.98% | 1.09% | 2.33% | 1.58% | 0.49% | 0.86% |
| CN(c1ccc(NC(=O)NCCN2CCOCC2)cc1)c1ccnc(Nc2ccc(CS(C)(=O)=O)cc2)n1 | 0.71% | -0.42% | 0.78% | 0.37% | 0.73% | 0.19% | 4.41% | 7.67% | 3.45% | 5.28% | -0.04% | 2.59% | 0.01% | 0.6% | 3.04% | 3.65% | 2.62% | 3.19% | 1.53% | 1.23% |
| Fc1ccc(Nc2nccc(-c3c(-c4ccc(C(F)(F)F)cc4)nn4ncccc34)n2)cc1F | 1.15% | 1.34% | 0.91% | 1.4% | 1.72% | 1.36% | 0.33% | -0.08% | 2.15% | -0.32% | -0.28% | -1.12% | -0.35% | 1.04% | 2.66% | 2.7% | -0.61% | 2% | 1.31% | 0.33% |
| COc1ccc2ncn(-c3cc(O[C@H](C)c4ccccc4C(F)(F)F)c(C(N)=O)s3)c2c1 | -0.49% | -0.66% | -0.92% | -0.19% | 0.16% | 0.41% | -0.28% | 1.33% | -1.81% | 5.21% | -0.19% | 2.79% | 0.61% | 2.31% | -0.46% | -0.11% | 0.7% | 2.33% | 0.7% | -0.16% |
| CCn1c(-c2nonc2N)nc2cncc(C(=O)NCCNC)c21 | 1.98% | 17.7% | 3.28% | 10.5% | 4.31% | 26.2% | -0.59% | 5.57% | 9.46% | 7.46% | 14.6% | 69.9% | 23.3% | 66.7% | 55.2% | 76.8% | 35.5% | 71.4% | 31.9% | 78.2% |
| O=C(O[C@H]1CN[C@H](C#Cc2cc3ncnc(Nc4ccc5c(ccn5Cc5cc(F)ccc5F)c4)c3s2)C1)N1CCOCC1 | 0.34% | 1.4% | 1.89% | 1.81% | 0.84% | 0.51% | 3.43% | 5.16% | 3.33% | 3.94% | -0.29% | -1.5% | 1.19% | 1.68% | -1.77% | -0.4% | 2.95% | 4.34% | 1.82% | 1.74% |
| Nc1nccc(-c2c(-c3ccc(F)cc3)ncn2C2CCNCC2)n1 | -2.52% and -0.57% | -1.44% and -0.36% | -2.1% and -0.23% | -2.04% and 0.22% | -2.91% and 1.34% | -1.79% and 2.95% | -0.3% and 1.54% | 1.28% and -0.27% | -9.73% and -0.04% | -3.87% and -0.11% | 0.35% and 0.18% | 2.58% and 5.06% | 0.52% and 1.07% | 1.72% and 3.43% | -2.32% and -0.28% | -1.5% and 1.46% | -1.86% and 0.59% | -1.17% and 2.2% | -1.49% and 0.02% | -0.77% and 0.22% |
| NS(=O)(=O)c1ccc(N/N=C2\C(=O)Nc3ccc(C(=O)NCc4ccncc4)cc32)cc1 | 1.33% | 1.28% | 2.42% | 1.92% | 1.54% | 1.99% | 5.6% | 21.9% | 2.04% | 6.72% | 0.07% | 3.72% | -0.38% | 2.29% | 5.11% | 9.08% | 3.9% | 14.5% | 1.29% | 6.6% |
| COC(=O)Nc1nc2cc(Oc3ccc(NC(=O)Nc4ccccc4)cc3)ccc2[nH]1 | 0.35% | 0.28% | 1.44% | 1.16% | 2.24% | 0.78% | 3.76% | 10.8% | 4.75% | 15.2% | 1.11% | 3.26% | -0.1% | 0.05% | 2.4% | 2.36% | 2.62% | 3.88% | 2.09% | 3.12% |
| O=C1Nc2ccccc2/C1=C1\CCc2cc(O)ccc21 | 1.29% | 1.37% | 1.86% | 4.03% | 3.35% | 1.29% | 2.32% | 15% | 3.45% | 11.4% | 0.14% | 0.38% | 1.68% | 1.65% | 1.96% | 10.1% | 16.3% | 56.7% | 2.81% | 11.6% |
| CS(=O)(=O)Nc1ccc(-c2cc(-c3ccccc3)cc(C(N)=O)c2N)cc1 | 0.58% | -0.28% | 0.22% | 1.28% | -0.36% | 2.53% | 1.1% | 1.69% | 7.08% | 1.49% | -0.32% | 0.21% | 0.74% | 1.3% | 3.96% | 1.83% | -0.81% | 0.34% | -1.22% | 0.07% |
| CS(=O)(=O)Nc1ccc(-c2ccc3c(NC(=O)C4CC4)n[nH]c3c2)cc1 | 1.74% | 2.3% | 1.58% | 4.27% | 3.61% | 0.93% | 2.24% | 1.55% | 5.28% | 2.36% | -0.45% | -1.86% | -0.12% | 1.45% | 3.35% | 5.67% | -1% | 3.37% | 2.17% | 2.83% |
| CN1CCC(n2cnc(-c3ccc(F)cc3)c2-c2ccnc(NCCO)n2)CC1 | 0.7% | 1.07% | 1.3% | 1.3% | 1.33% | 2.14% | 4.71% | 6.12% | 4.41% | 7.73% | 0.14% | 2.92% | -1.48% | 0.28% | 3.35% | 4.7% | 1.86% | 4.02% | 0.69% | 1.98% |
| Nc1nonc1-c1nc2cnccc2n1C1CC1 | 1.26% and -2.25% | 8.06% and 5.34% | 2.53% and -2.31% | 5.04% and 2.15% | 1.66% and -2.03% | 6.38% and 2.16% | 0.65% and 3.64% | 6.46% and 11.6% | -3.85% and 3.25% | -0.48% and 7.79% | 4.84% and 5.86% | 35.7% and 40% | 7.62% and 9.27% | 41% and 42.7% | 75.6% and 71.7% | 82.3% and 76.5% | 44.6% and 48.9% | 75.1% and 74.5% | 66.6% and 68.6% | 89.3% and 88.8% |
| CNC(=O)c1sc(-n2cnc3cc(OC)c(OC)cc32)cc1OCc1ccccc1C(F)(F)F | 0.98% | 0.75% | 0.84% | 2.06% | 1.19% | 2% | 0.06% | -0.11% | 4.78% | 3.47% | -1.57% | 2.7% | 0.75% | -0.54% | 1.63% | -0.43% | 3.06% | 2.24% | 1.25% | 0.64% |
| Cc1ccc(-c2cc3c(NC(=O)C4CC4)ncnc3o2)cc1 | 0.96% | 1.39% | 1.6% | 1.7% | 3.51% | 2.62% | 3.77% | -1.16% | 4% | 1.88% | -0.24% | 0.37% | 1.15% | 1.58% | 3.67% | 3.15% | 2.15% | 4.27% | 2.29% | 1.52% |
| Cc1nnc(-c2cccc(-c3ccc(C(=O)NCC4CC4)cc3)c2)o1 | 0.55% | 1.35% | 2.63% | 1.84% | 1.35% | 1.48% | 3.35% | 10.4% | 6.78% | 6.04% | -0.4% | 2.11% | -0.19% | -0.8% | 4.52% | 3.95% | 3.13% | 3.75% | 1.6% | 3.46% |
| COc1c(C(N)=O)cc(-c2ccc(Cl)cc2)cc1-c1ccc(S(N)(=O)=O)cc1 | 1.15% | 2.28% | 2.77% | 1.74% | 1.8% | 3.15% | 4.42% | 7.23% | 10.6% | 2.21% | 5.11% | 4.98% | -0.26% | 2.36% | 2.38% | 3.81% | 3.65% | 5.79% | 3.07% | 4.29% |
| CCS(=O)(=O)c1ccc(OC)c(Nc2ncc(-c3cccc(F)c3)o2)c1 | 0.91% | 0.05% | 0.44% | 3.48% | 2.02% | 8.05% | 4.17% | 2.93% | 9.79% | 3.77% | 4.37% | 2.99% | 0.15% | 0.78% | 5.29% | 7.75% | 4.36% | 5.01% | 2.77% | 5.19% |
